Compound activity as filed in PubChem.
VDR inh = blocks the human vitamin D receptor. Potency, µM, for inactives: max response, negative = inhibition, actives largely listed as inhibitors. VDR-SRC2-3 peptide fluorescence polarization, 2 h. hit rate 0.93% among 400,000. AID 504847. P11473; further: on the % scale 0 is the no-effect control and ±100 the full control effect
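Reagent solutions, kept cold and dark, are dispensed first; compounds are then pinned in at 23 nl, plates briefly spun, and incubated 2 h at ambient temperature. Inhibition of VDR–SRC2-3 peptide binding is read by fluorescence polarization.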
G9a block = inhibitors of human histone lysine methyltransferase G9a; Q96KQ7; G9a H3K9 monomethylation, AlphaScreen, 2 h; Potency, µM (top dose mostly 102 µM), for inactives: at the top dose activity, negative = inhibition, hits mostly inhibitors; hit rate 8.8% among 350,000; AID 504332; further: on the % scale 0 is the no-effect control and ±100 the full control effect; nearly all actives have a fitted effect of over 75% in size
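Chemiluminescent proximity detection of H3K9 monomethylation, read after 10 min bead incubation in the dark. Reaction: 20 nM G9a, 500 nM biotin-H3K9 peptide, 20 uM SAM cofactor, 2 h, room temperature, following 15 min enzyme-compound preincubation.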
JMJD2A Tudor inh = inhibitors of human JMJD2A Tudor domain | Potency, µM (titrated, usually from 114 µM), inactives show top-dose activity change, negative = inhibition, most hits filed as inhibitors | hit rate 4.4% among 390,000 | AlphaScreen JMJD2A-Tudor / H3K4me3 peptide binding | AID 504339 | O75164; further: on the % scale 0 is the no-effect control and ±100 the full control effect; nearly all actives have a fitted effect of over 50% in size
BAZ2B inh = inhibitors of human BAZ2B bromodomain; Q9UIF8; AlphaScreen BAZ2B-H3K14Ac peptide displacement; Potency, µM (series often up to 114 µM), for the others: at the top dose activity change, negative = inhibition, hits mostly inhibitors; hit rate 4.4% among 360,000; AID 504333; further: on the % scale 0 is the no-effect control and ±100 the full control effect; nearly all actives have a fitted effect of over 60% in size
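AlphaScreen displacement of biotin-H3(5-23)K14Ac peptide (50 nM final) from BAZ2B (50 nM final) in PBS pH 7.4, 0.01% Tween-20; complex preformed 30 min RT, then compounds (top 110 uM) 30 min RT, beads 20 min dark.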
HP1b chromo inh = HP1-beta chromodomain-methylated histone interaction inhibition | P83916 | AlphaScreen HP1-beta / biotin-H3K9me3 peptide binding | Potency, µM (titrated, usually from 114 µM), inactives show at the highest dose activity change, negative = inhibition, actives largely listed as inhibitors | hit rate 0.56% among 390,000; further: nearly all actives have a fitted effect of over 70% in size
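Compound inhibition of the preformed complex between 50 nM HP1-beta and 50 nM biotinylated H3K9me3 peptide was read by AlphaScreen. Buffer was PBS pH 7.4 with 0.01% Tween-20. Incubations ran 30 min at room temperature, with 10 ug/mL donor/acceptor beads.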
PLK1 PBD inh = PLK1 (human) polo-box domain binding inhibition; P53350; Plk1 PBD binding of FITC phosphopeptide, fluorescence polarization; Potency, µM, for the others: max response, negative = inhibition, usual class: inhibitors; hit rate 2.8% among 360,000; AID 720504; further: series mostly up to about 57 µM; on the % scale 0 is the no-effect control and ±100 the full control effect; nearly all actives have a fitted effect of over 65% in size
Target sequence (P53350 whole entry, looked up, the tested form may be a part): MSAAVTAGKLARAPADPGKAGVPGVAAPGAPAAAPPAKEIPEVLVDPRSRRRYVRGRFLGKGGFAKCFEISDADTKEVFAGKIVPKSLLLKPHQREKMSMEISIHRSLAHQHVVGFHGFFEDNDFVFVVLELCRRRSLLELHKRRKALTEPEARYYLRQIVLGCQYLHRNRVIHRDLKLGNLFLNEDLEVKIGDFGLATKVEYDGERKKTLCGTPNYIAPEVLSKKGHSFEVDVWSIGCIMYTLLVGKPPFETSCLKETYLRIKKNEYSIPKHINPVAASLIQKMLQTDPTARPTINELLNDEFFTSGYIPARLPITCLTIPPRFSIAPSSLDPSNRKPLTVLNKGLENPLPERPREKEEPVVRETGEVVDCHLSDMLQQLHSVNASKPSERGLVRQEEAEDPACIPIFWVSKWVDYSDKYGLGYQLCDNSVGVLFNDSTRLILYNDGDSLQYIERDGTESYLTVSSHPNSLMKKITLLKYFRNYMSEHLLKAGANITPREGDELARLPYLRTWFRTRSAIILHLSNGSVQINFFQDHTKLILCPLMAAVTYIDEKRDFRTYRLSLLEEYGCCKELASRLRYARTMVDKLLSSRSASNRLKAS
Numbers without * were called inactive; ? = inconclusive; . = no result given; [ ] = dose if it differs, or a comment. Only some compounds are listed: those with a hit (about 11% of all), similar ones and a draw of the others. The call rests on the fitted dose curve; in most records, active means well fitted curve in the direction sought with a large enough effect; inconclusive means small, poorly fitted or top-dose-only effect, or another doubt; inactive means no such curve, though single readings can be large; an effect the other way counts as inactive or inconclusive. Potency means the concentration at half of the fitted maximal effect.

SMILES	VDR inh	G9a block	JMJD2A Tudor inh	BAZ2B inh	HP1b chromo inh	PLK1 PBD inh
COc1ccc(NC(=O)N2CC3(CCN(C(=O)Oc4ccccc4)CC3)C2)cc1	8%	-9%[12.7 µM]	.	.	.	.
C[C@H]1CN(C2CCC(C#N)(c3ccc(F)cc3)CC2)CC[C@@]1(C(=O)O)c1ccccc1 (some centres undefined)	8%	25%[21.5 µM]	.	.	.	.
O=C1NC(=S)NC(=O)C1=Cc1c(Cl)cccc1Cl	16µM*	.	-12%	.	4%[57 µM]	4.7µM*
CCCCCCCC/C=C\CCCCCCCC(=O)OC[C@@H](COP(O)(O)=S)OC	18µM*	.	.	.	.	.
CN(Cc1ccccc1)Cc1ccccc1OC(=O)N(C)C	3%	45µM*	-14%	-4%	32%	1%
Cc1ccc(CN2CCSc3ccc(C(=O)N4CCC5(CC4)OCCO5)cc32)cc1	-10%	50µM*	?	-38%[57.1 µM]	11%	-12%
O=C(Nc1ccc(Br)cc1C(=O)c1ccccc1Cl)c1ccccc1F	-4%	-7%[59 µM]	-2%	-2%	35%	.
CCN1CCN(c2ccc(N)cc2)CC1	-6%	40µM*	-28%	-18%	3%	0%
CCC(C)c1ccc(N2C(=O)NC(=O)/C(=C/c3cccn3CCOc3ccc(C)cc3)C2=O)cc1 (centres undefined)	26%	27%[59 µM]	-25%	-9%	23%	-27%
O=C(OCC(=O)c1ccc([N+](=O)[O-])cc1)/C(=C/c1ccc(Cl)cc1)NC(=O)c1ccccc1	-2%	7.9µM*	-13%	-11%	44%	-7%
O=C(NCc1ccc2c(c1)OCO2)c1cc(-n2cnnc2)ccc1Cl	10%	?	6%	?	21%	-14%
CC(C)CC(CN)CC(=O)O (centres undefined)	-1%	-2%[2.33 µM]	.	.	.	.
CCOC(=O)c1sc(/N=C/c2c(O)n(-c3cccc(C)c3)c(=O)[nH]c2=O)c(C#N)c1C	?	-20%[59 µM]	50µM*	1%	?	19µM*
Cn1c(=O)oc2cc(S(=O)(=O)CCC(=O)N3CCN(c4ccccc4)CC3)ccc21	-15%	-5%	-8%	-3%	40%	-4%
Cc1ccc(-n2nc(C)c(C3C(C#N)=C(N)Oc4c3c(=O)oc3ccccc43)c2Cl)cc1 (centres undefined)	.	1%[59 µM]	.	2%	.	.
CCN1C[C@]2(COC)CC[C@H](OC)[C@@]34C5C[C@@H]6[C@@H](OC)C[C@@]7(OCO[C@@]7([C@@H](O)C23)[C@@H]14)C5[C@H]6OC (some centres undefined)	3%	48%[59 µM]	.	.	.	.
CCOC(=O)C1CCN(Cc2ccc(Cl)nc2)CC1	-1%	7%[2.33 µM]	-11%	0%	44%	-11%
CN(C)P(=NC(=S)c1cccn1C)(N(C)C)N(C)C	-1%	10µM*	40µM*	?	-10%	?
Fc1ccccc1CNC1CN2CCC1CC2 (centres undefined)	?	?	40µM*	-14%	-3%	19µM*
ClC1=C(Cl)C(Cl)(C2(Cl)C(Cl)=C(Cl)C(Cl)=C2Cl)C(Cl)=C1Cl	3.2µM*	.	.	.	.	.
O=c1[nH]c(=S)n(C2CC2)c(O)c1/C=N/Nc1ccccc1	-23%	1.4µM*	?	-34%	-1%	-14%
O=C(N/N=C/c1c(O)n(C2CCCCC2)c(=S)[nH]c1=O)c1ccccc1	-28%	?	79µM*	-1%	68%	?
O[C@@H]1[C@@H]2O[P@@](O)(=S)OC[C@H]2O[C@H]1n1cnc2cc(Cl)c(Cl)cc21	-21%	.	.	.	.	.
C[C@]12CC[C@H]3C(=CCc4cc(O)ccc43)[C@@H]1CCC2=O	-12%	-18%[59 µM]	-22%	1%	26%	-18%
Cc1c(NC(=O)C(C)OC(=O)Cc2ccccc2)c(=O)n(-c2ccccc2)n1C (centres undefined)	-6%	3%[59 µM]	-15%	1%	22%	-9%
CCN1CCN(C(=O)COc2ccc(S(=O)(=O)Nc3ccc(Cl)cc3)cc2)CC1	-13%	8%	-14%	-18%	26%	-4%
